The whole screen tested about 69,000 compounds, of which about 8,600 (12%) showed an effect of 50% or more. Many of the other results were omitted from the sample, so strong results are more common in it than they were.

This test has as its system Plasmodium berghei. Description: Screen against P. berghei liver stage (PbLuc), transformed with Luciferase, at 10uM. It counts as functional, HepG2. As to conditions: tested at 10 uM.
As to `CC(C)c1nccn1-c1cccc(C2CCCN(C3CCCC3)C2)n1` (stereo not given), the INHIBITION came to 35.3%. The figure for `COc1ccc(Cn2c(CCc3c(C)n[nH]c3C)n[nH]c2=O)cc1` is -5.08%; for `CC(C)c1noc(C(C)N2CCN(CCCN3CCCC3=O)CC2)n1` (stereo not given) it is -38.7%; for `CCN(CC)C(=O)c1ccc(CNc2ncc(C#N)cc2Cl)cc1` it is -22.8%. The figure for `Cc1ccc(C(C)N(C)C(=O)c2ccc(=O)n(C)c2)s1` (stereo not given) is 37.4%; for `CCCN1CCN(C(=O)Cn2nc(C(F)(F)F)c(Br)c2C2CC2)CC1` it is 64.7%; for `N#Cc1cccc(OCCN2CCC(C(=O)N3CCOCC3)CC2)c1` it is 55.4%. The same measure for `Cc1nc[nH]c1-c1nccn1CCN1CCCC1=O`: -4.95%; for `Cc1ccc(=O)n(CC(=O)N(C)Cc2csc(-c3cccs3)n2)n1`: 5.23%; for `Nc1nccnc1C1CN(C(=O)c2ccc3c(c2)OCO3)CCO1` (stereo not given): 11.1%. As to `Cc1ccc(Cl)cc1NCc1nc2n(n1)CCCCC2`, the INHIBITION came to 25.1%. The same measure for `CCc1nccn1C1CCCN(C(=O)c2cnn(C)c2C2CC2)C1` (stereo not given): 44.8%; for `CN(Cc1noc(C(C)(C)C)n1)Cc1ccccc1N1CCCCC1`: 90.4%. For `CC(=O)N1CC[C@@H]2O[C@@H](COCc3csc(C)n3)CC[C@@H]21`, the INHIBITION is 6.6%. As to `CCn1cc(C(=O)N(C)[C@@H]2CC[C@@H](N3CCCC3)[C@@H]2O)c(C)n1`, the INHIBITION came out at 12.335%.

With `CC(=O)N1[C@H](Cn2cncn2)C[C@@H]2CN(c3ncc(F)cn3)CC[C@@H]21`, the INHIBITION is reported as 21.3%. In the case of `COC(=O)c1cccc(C(=O)NCc2ccc3c(c2)CCCN3C)c1`, the INHIBITION was 34.7%. The same measure for `CN(Cc1cnn(C)c1)C(=O)NCCc1ccc2c(c1)OCCO2`: -2.862%; for `CN(C)c1ncc(-c2cc(C(=O)NCCO)n(CC3CC3)c2)cn1`: 26.3%; for `Cc1nccn1CCCn1cncc1-c1ccc2c(c1)CCC(C)N2C` (stereo not given): 87.7%. `CCC(CO)NCc1ccc(-c2ccc(Cl)cc2)o1` (stereo not given): the INHIBITION is 17.7%. The same measure for `CCN1CCCC(CNC(=O)C2(c3cc(C)cc(C)c3)CCC2)C1` (stereo not given): 51.1%; for `CSc1ccccc1NC(=O)c1ccc(N2CCOCC2)nn1`: -117%.

`Cc1ccc(CN2CCc3onc(C(=O)NCCN(C)C)c3C2)o1`: the INHIBITION came out at 54.4%. In the case of `O=C(c1ccccn1)N1C[C@H]2CC[C@@H](C1)N(C(=O)CCc1cccs1)C2`, the INHIBITION is reported as 21.8%. In the case of `Cc1cccc(CC(=O)N2CCCCC2CN)c1` (stereo not given), the INHIBITION is recorded as 8.13%. Take `Cc1cnc(NCc2ccncc2)nc1-c1cnn(C)c1`: the INHIBITION was determined as 2.15%. As to `CCN(C)C(C(=O)Nc1ccc2c(c1)CCC(=O)N2)c1ccccc1` (stereo not given), the INHIBITION is recorded as 36.3%. The same measure for `Cc1cc(C)n(NC(=O)c2ccc(Cl)cc2Cl)c(=O)c1`: 60.4%. Consider `CCN(CC1CCOC1)C(=O)c1ccn(-c2ccc(OC)cc2)n1` (stereo not given), for which the INHIBITION is listed as -2.48%. With `CN1CCC(N(CCc2ccccc2)C(=O)c2ccoc2)CC1`, the INHIBITION is given as 32.8%. The same measure for `CC(C)c1nn(C)c(Cl)c1CNCc1ccc2c(c1)OCCO2`: 1.5%; for `COCCNc1cc(-c2ccccc2CCN)c2cc[nH]c2n1`: 25.8%; for `Oc1cccc(CN2CCN(c3nccc(CCC(F)(F)F)n3)CC2)c1`: 74.7%. The figure for `O=C(NCCc1nnc2n1CCC2)NCC1(c2ccc(F)cc2)CC1` is 9.63%; for `CCc1nc(CN2CCN(C(=O)C3(C#N)CCCCC3)CC2)cs1` it is -9.37%. Regarding `Cc1ccc(CN2CCc3ncnc(OC(C)C)c3CC2)s1`, the INHIBITION is -34.6%. The figure for `O=C(NC1CCCC1)N1C[C@H]2CN(c3ccncc3)C[C@@]2(C(=O)O)C1` is 28.7%; for `CCCN1CCC2(C1)c1ccccc1S(=O)(=O)N2Cc1ccccc1` (stereo not given) it is 68.4%; for `CC(C)N1CCC(CC(=O)NC(C(=O)O)c2ccc(F)cc2)CC1` (stereo not given) it is 33.9%. The same measure for `Cc1nc(CN2C[C@H]3C[C@H](C(=O)NCC4CC4)N(C)[C@H]3C2)cs1`: 19.8%; for `Cc1ccccc1CC(C)NCc1c(C)nn(C)c1N1CCOCC1` (stereo not given): 13.5%. In the case of `Cn1cc(C(=O)N2CCN(Cc3cscn3)CC2)ccc1=O`, the INHIBITION is on record as -8.22%.

For the molecule `Cc1ccc2cc(C(=O)N3CCN(S(C)(=O)=O)CC3)[nH]c2c1`, the INHIBITION was -11.4%.

For `O=C(c1cc[nH]n1)N1CCCC1c1cc(Nc2ccccn2)n[nH]1` (stereo not given), the INHIBITION amounted to -20.2%.

With `O=S(=O)(Cc1ccccc1F)NC(CO)c1ccco1` (stereo not given), the INHIBITION is 45.1%. The same measure for `Cc1nnc(SCC(=O)N2C[C@@H]3CC[C@H]2CN(c2ncccn2)C3)[nH]1`: 19.4%.

Turning to `CCO[C@H]1C[C@@H](O)C12CCN(C(=O)CN1CCCCCC1=O)CC2`, the INHIBITION is on record as 24.3%.

Turning to `CN(C)C(=O)C1OC2(CCN(C(=O)N(C)C)CC2)c2ccccc21` (stereo not given), the INHIBITION is on record as 14.1%. The same measure for `CC(=Cc1ccccc1)CNCc1cccc(C(N)=O)c1`: 4.3%; for `CN1CCOC[C@H]1c1nc(-c2ccncc2)c[nH]1`: 52%.

With `CCc1n[nH]c(C2CN(C(=O)c3cc(C4CC4)on3)CCO2)n1` (stereo not given), the INHIBITION turned out to be -3.58%. The same measure for `CN1CCNC(=O)C12CCN(Cc1ccco1)CC2`: 36.9%. For `CCCn1ncc(CN2C[C@@H]3CCCN3C[C@H]2CCSC)c1C`, the INHIBITION is reported as 37.6%. The same measure for `COCCN1C[C@@H](C)[C@@]2(COCCN(C(=O)c3ccncc3)C2)C1`: -8.85%.

The values above are taken from ChEMBL document CHEMBL4513216, “Probing the Open Global Health Chemical Diversity Library for Multistage-Active Starting Points for Next-Generation Antimalarials” (ACS Infect Dis, 2020).
